Results filed as inconclusive are left out. Unmarked numbers belong to inactive results. The call rests on the fitted dose curve; in most records, active means well fitted inhibition curve with a large enough effect; inconclusive means small, poorly fitted or top-dose-only effect; inactive means flat fitted curve, though single readings scatter.
The compounds below were run against Lysine-specific demethylase 5B (Homo sapiens) (UniProt Q9UGL1) (assay: Optimization screen for KDM5B Histone Demethylases FDH coupled qHTS against the LOPAC library (AID 1347166; further: 0% is about no effect)). Details: KDM5B demethylation, FDH-coupled NADH fluorescence (FDH is formaldehyde dehydrogenase); series mostly up to 57.5 µM; activity, negative = inhibition: at the top concentration.
Sequence of Lysine-specific demethylase 5B (Homo sapiens) (Q9UGL1 whole entry, looked up): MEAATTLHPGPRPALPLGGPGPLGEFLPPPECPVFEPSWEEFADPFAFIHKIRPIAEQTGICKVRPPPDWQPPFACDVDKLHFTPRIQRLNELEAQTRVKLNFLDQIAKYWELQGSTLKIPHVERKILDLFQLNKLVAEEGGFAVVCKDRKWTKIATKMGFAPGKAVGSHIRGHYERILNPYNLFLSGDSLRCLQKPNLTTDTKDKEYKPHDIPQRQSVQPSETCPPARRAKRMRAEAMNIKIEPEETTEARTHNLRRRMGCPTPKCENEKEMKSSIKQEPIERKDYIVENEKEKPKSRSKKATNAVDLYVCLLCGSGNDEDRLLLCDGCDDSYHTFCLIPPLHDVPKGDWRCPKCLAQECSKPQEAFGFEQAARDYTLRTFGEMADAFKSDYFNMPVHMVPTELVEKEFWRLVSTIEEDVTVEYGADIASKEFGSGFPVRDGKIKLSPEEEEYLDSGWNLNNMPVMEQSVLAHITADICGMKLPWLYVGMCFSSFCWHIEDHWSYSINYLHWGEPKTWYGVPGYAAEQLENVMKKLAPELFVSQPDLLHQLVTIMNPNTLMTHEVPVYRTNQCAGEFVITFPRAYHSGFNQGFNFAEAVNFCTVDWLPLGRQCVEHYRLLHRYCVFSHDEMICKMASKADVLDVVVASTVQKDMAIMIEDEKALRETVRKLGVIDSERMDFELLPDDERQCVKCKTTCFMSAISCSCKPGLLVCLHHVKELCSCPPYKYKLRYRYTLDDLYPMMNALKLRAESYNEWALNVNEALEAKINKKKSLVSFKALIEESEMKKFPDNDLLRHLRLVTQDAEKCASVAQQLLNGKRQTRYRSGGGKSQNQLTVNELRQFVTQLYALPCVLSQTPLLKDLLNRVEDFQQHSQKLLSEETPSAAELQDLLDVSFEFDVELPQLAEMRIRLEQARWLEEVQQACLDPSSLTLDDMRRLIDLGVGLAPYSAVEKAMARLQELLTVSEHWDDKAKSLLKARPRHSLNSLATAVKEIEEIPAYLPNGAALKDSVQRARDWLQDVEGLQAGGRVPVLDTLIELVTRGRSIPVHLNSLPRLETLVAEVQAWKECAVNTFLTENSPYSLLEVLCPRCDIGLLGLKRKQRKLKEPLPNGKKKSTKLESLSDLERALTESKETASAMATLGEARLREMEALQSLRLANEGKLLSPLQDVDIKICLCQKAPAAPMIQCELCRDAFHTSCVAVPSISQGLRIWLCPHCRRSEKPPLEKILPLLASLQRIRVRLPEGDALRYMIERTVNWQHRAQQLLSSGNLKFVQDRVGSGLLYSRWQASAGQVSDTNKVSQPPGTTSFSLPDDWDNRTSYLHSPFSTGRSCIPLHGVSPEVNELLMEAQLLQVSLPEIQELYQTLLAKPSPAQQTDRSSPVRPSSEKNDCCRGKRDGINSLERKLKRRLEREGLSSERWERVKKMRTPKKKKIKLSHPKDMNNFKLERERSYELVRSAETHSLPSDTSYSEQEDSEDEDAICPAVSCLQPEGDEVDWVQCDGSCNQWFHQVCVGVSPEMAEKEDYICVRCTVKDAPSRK
Procedure, shortened: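 KDM5BDeltaAP (200nM final) preincubated 10 min with compound, then 12.5uM H3K4Me3, 25uM a-ketoglutarate, ascorbate, Fe(II), NAD+ and FDH added; 50mM HEPES pH 7.5, 0.01% Tween-20. NADH fluorescence (340/450 nm) change over 30 min, room temperature.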

Structure (SMILES)	activity, negative = inhibition [%]
NC(=O)OCC(COC(N)=O)c1ccccc1	-4.71
COc1cc2c(c(OC)c1OC)-c1ccc(OC)c(=O)cc1[C@@H](NC(C)=O)CC2	0.736
CN1CCC(=C2c3ccccc3C=Cc3ccccc32)CC1	-1.92
Nc1c2c(nc3ccccc13)CCCC2	-7.94
CC#C[C@]1(O)CC[C@H]2[C@@H]3CCC4=CC(=O)CCC4=C3[C@@H](c3ccc(N(C)C)cc3)C[C@@]21C	-10
CN(C)CCOC(c1ccccc1)c1ccccc1	-3.33
NS(=O)(=O)c1cc2c(cc1Cl)NCNS2(=O)=O	-7.48
COc1ccccc1N1CCN(CC(O)COc2cccc3ccccc23)CC1 (stereo not drawn)	-29.4
Cc1cn([C@H]2C=C[C@@H](CO)O2)c(=O)[nH]c1=O	-3.2
CCC1(c2ccccc2)C(=O)NCNC1=O	-4.32
CN1C(C(=O)Nc2ccccn2)=C(O)c2ccccc2S1(=O)=O	-8.12
CCC1(C)CC(=O)NC1=O (stereo not drawn)	-4.98
CC(C)(Oc1ccc(C2CC2(Cl)Cl)cc1)C(=O)O (stereo not drawn)	1.4
Cn1ccc2cc3c(cc21)CCN3C(=O)Nc1cccnc1	-23.1
COc1ccccc1OCC(O)CN1CCN(CC(=O)Nc2c(C)cccc2C)CC1 (stereo not drawn)	-4.17
Cc1cnc(C(=O)NCCc2ccc(S(=O)(=O)NC(=O)NC3CCCCC3)cc2)cn1	-5.77
CN1CCN2c3ccccc3Cc3ccccc3C2C1 (stereo not drawn)	-2.51
Nc1nnc(-c2cccc(Cl)c2Cl)c(N)n1	-9.49
COc1nc(C)nc(Cl)c1NC1=NCCN1	-4.07
CN(C)C(=O)C(CCN1CCC(O)(c2ccc(Cl)cc2)CC1)(c1ccccc1)c1ccccc1	-8.95
CC(C)C(=O)Nc1ccc([N+](=O)[O-])c(C(F)(F)F)c1	-2.58
OCCN1CCN(CCCN2c3ccccc3Sc3ccc(C(F)(F)F)cc32)CC1	-11.7
O=c1[nH]cc(F)c(=O)[nH]1	-9.08
COc1ccc(CCN(C)CCCC(C#N)(c2ccc(OC)c(OC)c2)C(C)C)cc1OC (stereo not drawn)	-6.88
Cn1c(=O)c2[nH]cnc2n(C)c1=O	-8.38
Cc1cc(C(C)(C)C)cc(C)c1CC1=NCCN1	-3.4
Fc1ccc([C@@H]2CCNC[C@H]2COc2ccc3c(c2)OCO3)cc1	-4.04
CC12CC3CC(C)(C1)CC(N)(C3)C2	9.9

Reference: PubChem BioAssay (NCATS)
